# Laboratory results as given in PubChem BioAssay AID1347426 (Functional Genomics Laboratory (NCATS/FGL), 2020).
# The whole screen tested about 31,000 sequences, of which about 1,400 (4.5%) were called active.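 How the source made its calls: active means median seed-adjusted z-score above 1 or below -1; inactive means the rest.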 The sample as a whole holds a higher share of actives than the screen did.
# Assay: Novel Modifiers of Survival Motor Neuron (SMN) Protein: Gene Identification via Genome-wide siRNA Screen
# Conditions: HEK293T SMN2-luciferase reporter, siRNA knockdown, 72 h; actives lie on both sides
# From the text: Spinal muscular atrophy (SMA) is the most common neuromuscular autosomal recessive disorder and one of the leading genetic causes of infant death. SMA results from mutations inducing loss of function or deletion in the survival of motor neuron-1 gene (SMN1), leading to deficiency of the survival motor neuron (SMN) protein. Although a second nearly identical gene, SMN2, is retained in humans, its expression primarily produces an aberrantly spliced isoform that is largely unstable and quickly degraded. We performed a genome-wide RNAi screen using a cell-based reporter assay to identify genes and pathways that modulate SMN protein stability. The screen identified over 200 genes that led to the greatest increase or decrease in luciferase expression.
# Using HEK293T cells stably expressing a luciferase reporter that combines the promoter and splicing based cassettes in tandem with the major portion of the native SMN2 cDNA with luciferase, we performed a genome-wide RNAi screen to identify modulators of SMN protein levels. Luciferase is expressed when full-length SMN protein is generated with luminescence signal proportional to SMN protein levels. Our luciferase-based reporter assay was used to screen Ambion Silencer Select Human Druggable Genome siRNA library (10418 genes, 3 unique siRNAs per gene) using lipid-based reverse transfection.
# Briefly, 1 pmol of each siRNA was spotted to a well of a 384-well plate (Corning, Corning, NY) and 20 microL of serum-free DMEM containing […] of Lipofectamine RNAiMax (Life Technologies, Carlsbad, CA) was then added to each well. Transfected cells were maintained at 37 degrees C in 5% CO2 for 72 hours, 20 microL of ONE-Glo Reagent (Promega) was added to wells for luciferase quantification. Raw luminescence reads were normalized to Ambion(R) Silencer(R) Negative Control #2 siRNA, then log10 transformed. A robust statistical measure of median absolute deviation (MAD) to standardize siRNA activities from each screen. Common Seed Analysis was used to help prioritize clean hits as opposed to those appearing to arise from seed based off-target effects. Candidate modulators were defined as the genes having a MAD score greater than 1.0 or less than -1.0.
row,Sequence,median seed-adjusted z-score
1,CAGCGAUUUUAAAUCGUAUTT against HSD17B13,-0.329 (inactive)
2,GCCUAGAGGUUUGCCCUGATT against ATHL1,0 (inactive)
3,CUACCUCUCUUGUUUGGAATT against TRIP13,1 (active)
4,GGAGCUUCAGGUUGUCCGATT against RPUSD3,0.303 (inactive)
5,ACAUGGACGUGAAAGGGAATT against WFIKKN2,-0.353 (inactive)
6,AUCCGAUGGUGGUUACUGATT against MCOLN1,-0.522 (inactive)
7,GGAUGACGGUGUCUACUCATT against CLCA1,0.015 (inactive)
8,CAGCAACCAGAGGAGUAUATT against TCF20,0.392 (inactive)
9,GGAAGAAGGUAUUCCGUAUTT against CHD5,-0.195 (inactive)
10,GCACGAGCCUUUCUCCAGUTT against RNASE7,1.07 (active)
11,AGAUGUUCUUAAGACCAAATT against PACSIN2,0.73 (inactive)
12,GCUUAUCCAUUGGAACUGUTT against NEK9,0.0698 (inactive)
13,GCACCGUCUAUGUCACCAUTT against GAL3ST3,-0.54 (inactive)
14,CCAGACCACUUGCUAUGAATT against GATA6,0.546 (inactive)
15,CCUGCCCAGAGAUACGAAATT against SMURF1,-1.4 (active)
16,CCUCGAGACUAUACGGUUATT against MED26,-1.86 (active)
17,GAAGAUUGGUGAUCUAGGATT against WNK3,-0.466 (inactive)
18,CAGAUGUCAUGAAUCAAGATT against RPUSD2,-0.215 (inactive)
19,GGAUCGUAAAAAUAGCAAATT against DGKA,-1.36 (active)
20,CAUCCAGCCCUUAUACAAATT against RBM24,0.0471 (inactive)
21,GAUCCGUUGGUGCAUGAAATT against ABHD2,-1.21 (active)
22,GGAACACUAUGAUGAGUUUTT against U2AF1,2.08 (active)
23,CCGGAAAUUUGGGACGCAATT against DHX58,-0.302 (inactive)
24,GUGCUAACUCAAUUCCAUATT against SSBP3,0.00592 (inactive)
25,CAACUGCAAGAGGACUGUATT against SLC10A4,0.069 (inactive)
26,CAAGAAUGUUACUAACAAUTT against TPM4,-0.407 (inactive)
27,GCAUGUUAAUGGGUUUAAUTT against GNAS,-0.531 (inactive)

row,Sequence,median seed-adjusted z-score
1,CUGAUAAAGUGGGUCAACATT against TNFRSF10B,0.064 (inactive)
2,GGUUCUCUUGCAUUACUUUTT against GLP2R,0.492 (inactive)
3,GGACAAUCUUAUUCCUAUUTT against CFHR4,-0.0972 (inactive)
4,CAUUGGUUUUGAUGAGUAUTT against SNRPE,-2.77 (active)
5,GAUAAAAGGAUGGAUGAAATT against PRPF6,-1.06 (active)
6,AGAUAGAAAUUGACUUUGATT against BRD3,0.633 (inactive)
7,GAGACUGUGCAGAUGUAUATT against ANGPT1,0.289 (inactive)
8,CGAUGGACUAAGUAAUAUATT against KPNA4,0.457 (inactive)
9,GGAGCACAAUAGAUCUGAATT against SEPX1,-0.0545 (inactive)
10,GAACCAUCUCAAUACUAUUTT against DACH2,-0.00102 (inactive)
11,GUGUAGACAUAGUCUAAAATT against ZNF532,-0.0289 (inactive)
12,AAACUUGCCUGAGUACAAATT against KCNH3,-0.509 (inactive)
13,CCAUCAACAUCGCAGAUGATT against ABHD11,-0.189 (inactive)
14,GUCACAAGAUGGUCAAAAATT against CTNND2,-0.0491 (inactive)
15,GGUAUGGAUUGAUGCCGCATT against SLC6A2,0 (inactive)
16,CUCUCUCUCUACGAACAUUTT against TCF7,-0.338 (inactive)
17,GGCCUUUCCUUUACUGUCATT against ABCC4,-1.66 (active)
18,CGGACCGGCAGAGAACAAATT against PLA2G10,1.07 (active)
19,GGACGAGACUCAGAGUCAUTT against CD93,-0.0879 (inactive)
20,CGGUAUAAUCGGAAUCGGATT against MKI67IP,0.426 (inactive)
21,GUAAGCAUUUUAAUUCCAATT against CLCA3,0.424 (inactive)
22,CGGGCGAGUUUACUAUGUATT against ITCH,0.199 (inactive)
23,UCGAUGUACUGGAGACGGATT against NUCB1,0.232 (inactive)
24,CGGUGGUGAAUGAAAGUCATT against FKBP14,-0.455 (inactive)
25,CCUUCAUAGUCAACAGCAATT against MGC16703,0.55 (inactive)
26,CGAGUGGACCUACGAGGAATT against ARID3C,-1.32 (active)
27,AGAUGAAUCUGGAAUCGGUTT against LCN1,0.0607 (inactive)
